The list is not random: actives were taken first. Their share in the collection is about 7.5%.
SMN2 splice enh: qHTS Assay for Enhancers of SMN2 Splice Variant Expression | AID 1458, 2008 | Potency, µM (titrated, usually from 46.1 µM), inactives show at the top dose activity change, positive = activation, usual class: activators | 210,000 compounds, 2.8% hits | HEK293 SMN2-luciferase splicing reporter, luminescence, 30-36 h; note: % of control where 0% means no effect; nearly all actives have a fitted effect of over 55% in size
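HEK293 cells carry an SMN2 minigene-luciferase reporter in which exon 7 inclusion puts luciferase in frame. Cells were seeded at 2000 cells/well, attached for 10-12 hours, then exposed to compounds for 30-36 hours at 37C before ONE-Glo luminescence.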
Rab9 prom act: qHTS Assay for Rab9 Promoter Activators. 320,000 compounds, 2.8% hits. Huh7 Rab9 promoter-luciferase reporter, luminescence, 24 h. AID 485297, 2010. Potency, µM (highest dose often 9.22 µM), without a hit: top-dose activation, negative = inhibition, actives largely listed as activators; note: % of control where 0% means no effect; nearly all actives have a fitted effect of over 60% in size
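Stable Rab9-luc Huh7, 1500 cells/well, 2 h settle; cmpd in DMSO, 24 h, 37 °C/5% CO2; luciferase reagent 10 min RT; luminescence.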
ELG1 genotoxic: qHTS screen for small molecules that induce genotoxicity in human embryonic kidney (HEK293T) cells expressing luciferase-tagged ELG1. Potency, µM (top dose mostly 46 µM), inactives show at the top dose activity change, positive = activation, most hits filed as activators. AID 504466, 2011. HEK293T ELG1-luciferase reporter, luminescence, 16 h. 330,000 compounds, 1.3% hits; note: % of control where 0% means no effect; nearly all actives have a fitted effect of over 60% in size
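HEK293T cells expressing luciferase-tagged ELG1 were treated with compound or DMSO for 16 hr at 37°C. Luciferase activity was then read after 30 min with ONE-Glo at room temperature; rising signal flags genetic stress.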
NPC1 prom act: qHTS Assay for NPC1 Promoter Activators; Potency, µM (titrated, usually from 9.22 µM), for inactives: at the top dose activation, usual class: activators; 320,000 compounds, 2.4% hits; Huh7 NPC1 promoter luciferase reporter, 24 h; note: % of control where 0% means no effect; nearly all actives have a fitted effect of over 60% in size
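Luminescence from an NPC1 promoter-driven luciferase reporter in stably transfected Huh7 cells was measured after 24 h compound treatment at 37 °C, followed by 10 min ambient incubation with luciferase detection reagent.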
FLuc modulator: qHTS profiling assay for firefly luciferase inhibitor/activator using purifed enzyme and Km concentrations of substrates (counterscreen for miR-21 project). Luciferin 4-monooxygenase (Photinus pyralis), P08659. purified FLuc, Km substrates, luminescence inhibition. Potency, µM (titrated, usually from 57.5 µM), for inactives: at the highest dose activity change, negative = inhibition, hits mostly inhibitors. 360,000 compounds, 6.9% hits. AID 588342, 2011;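 note: plate controls were vehicle for no effect and reference inhibitor for full effect; nearly all actives have a fitted effect of over 55% in size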
Target sequence (P08659 whole entry, looked up): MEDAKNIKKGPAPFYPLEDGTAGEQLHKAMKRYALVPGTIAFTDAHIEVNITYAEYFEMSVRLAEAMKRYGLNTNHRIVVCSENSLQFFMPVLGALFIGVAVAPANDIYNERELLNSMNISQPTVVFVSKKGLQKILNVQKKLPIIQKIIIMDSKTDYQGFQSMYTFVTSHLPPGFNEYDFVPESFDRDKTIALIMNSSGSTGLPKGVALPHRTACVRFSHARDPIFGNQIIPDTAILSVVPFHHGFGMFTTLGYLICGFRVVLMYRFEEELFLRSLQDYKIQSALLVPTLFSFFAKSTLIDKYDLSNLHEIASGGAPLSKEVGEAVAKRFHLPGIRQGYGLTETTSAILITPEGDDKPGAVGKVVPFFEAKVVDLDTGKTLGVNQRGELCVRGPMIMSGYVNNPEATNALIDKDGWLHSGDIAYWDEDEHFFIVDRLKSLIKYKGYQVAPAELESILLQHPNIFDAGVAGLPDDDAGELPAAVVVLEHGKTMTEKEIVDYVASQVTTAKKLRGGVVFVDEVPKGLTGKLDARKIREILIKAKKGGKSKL
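Biochemical qHTS of compounds, final roughly 60 µM downward over six points, against 10 nM purified firefly luciferase using Km concentrations of substrates (10 uM D-luciferin, 10 uM ATP) in Tris acetate pH 7.5 buffer; luminescence output.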
The depositor's hits bear a star; ? = inconclusive; . = no result given; ! = repeats disagree; [ ] = remark or other dose. Calls come from the whole dose curve; as a rule, active = well fitted curve in the direction sought with a large enough effect; inconclusive = small, poorly fitted or top-dose-only effect, or another doubt; inactive = no such curve, though single readings can be large; an effect the other way counts as inactive or inconclusive. Potency is the fitted concentration of half-maximal effect.

SMILES	SMN2 splice enh	Rab9 prom act	ELG1 genotoxic	NPC1 prom act	FLuc modulator
COc1ccc(C(=O)CC(=O)c2ccccc2O)cc1	.	25%	?	?	12µM*
NCCNC(=S)S	1%[9.22 µM]	.	.	.	.
COc1ccc(C(=O)NC(=S)Nc2ccccc2F)cc1	13µM*	1.4µM*	?	1.8µM*	2.7µM*
Cc1nn(-c2ccccc2)c2sc(C(=O)N3CCCCC3)cc12	?	.	.	.	19µM*
O=C(Nc1ccc2c(c1)CN(Cc1ccc(CO)o1)CC2)c1ccc(C(F)(F)F)cc1	.	-7%	17%	2%	11µM*
CC[C@]12c3[nH]c4ccc(OC)cc4c3CCN1C(=O)C(CC(=O)NCCCn1ccnc1)C[C@@H]2C(=O)N1CCN(C(=O)c2ccco2)CC1 (stereo not given in full)	.	.	1%	.	.
Nc1ccc(-c2cnc[nH]2)cc1[N+](=O)[O-]	.	0%	2%	10%	-15%
O=c1[nH]c(=O)n([C@@H]2C[C@H](O)[C@H](CO)O2)cc1C(F)(F)F	-11%[20.6 µM]	.	.	.	.
O=c1c2ccccc2nc(COc2ccccc2)n1/N=C/c1cc([N+](=O)[O-])ccc1O	-37%	11%	0%	12%	19µM*
O=C(N/N=C/c1cccc2ccccc12)c1ccccc1Cl	.	3%	6%	-2%	7.6µM*
Cc1ccc(NC(=O)Cn2ccn(-c3ccccc3)c(=O)c2=O)cc1	.	.	.	.	2%
CCc1cc(OCCCSc2nc(C)cc(=O)[nH]2)ccc1Cl	-47%	0%	-6%	-4%	-1%
N#Cc1ccsc1NC(=O)COC(=O)c1ccc(Br)o1	.	.	4%	.	.
CCOc1ccc(-c2cccc(NC(=O)c3ccco3)c2)nn1	.	-4%	-3%	1%	21µM*
COc1cc(NC(=O)c2ccccc2)c(C)cc1NC(=O)CC(CC(=O)O)c1ccccc1 (stereo not given)	.	0%	5%	2%	13µM*
Cc1ccc(-c2cc(C(=O)Nc3cc(C(=O)O)ccc3C)c3ccccc3n2)cc1	.	-1%	3%	-1%	11µM*
c1ccc(-n2ncc3c(NCC4CCCO4)ncnc32)cc1 (stereo not given)	-1%	3.5µM*	2%	2µM*	17µM*
Nc1c(N2CCCCC2)c2ccccc2oc1=O	-16%	-2%	0%	0%	-8%
Cc1cccc(-c2nc3c4ccccc4n(CC(=O)Nc4cccc(F)c4)c(=O)n3n2)c1	.	.	.	.	24µM*
Cc1cccc(NC(=S)NC(=O)c2oc3ccccc3c2C)n1	.	1.4µM*	?	1.3µM*	?
Fc1cccc(CNc2ncnc3ccc(-c4cccnc4)cc23)c1	.	-1%	.	1%	5%
Oc1c(Br)cc(Br)cc1C=Nc1ccc2c(c1)OCCO2	0%	4%	?	1%	24µM*
CN(C)S(=O)(=O)c1cccc(NC(=O)Cn2cc(C(F)(F)F)cc(Cl)c2=O)c1	4%	-1%	?	-5%	-11%
CCCn1c(N)c(N(CCOC)C(=O)Cc2ccc(S(=O)(=O)N3CCOCC3)s2)c(=O)[nH]c1=O	.	-2%	1%	-8%	1%
Cc1ccc(-n2cc(CNC(C)c3cnn(C)c3C)c(-c3ccc(F)cc3)n2)cc1 (stereo not given)	.	-1%	-7%	-4%	15µM*
SMILES	SMN2 splice enh	Rab9 prom act	ELG1 genotoxic	NPC1 prom act	FLuc modulator
CCC(=O)Nc1ccc(NC(=O)c2cccc3c(Br)cccc23)cc1	.	7%	7%	3%	-3%
O=C(Nc1nccs1)c1ccc(S(=O)(=O)c2ccccc2)cc1	-12%	0%	-1%	-1%	6%
O=[N+]([O-])c1ccc(Nc2ccc(Cl)cc2)nc1	.	-4%	1%	-3%	-2%
COc1ccc(CN(C)C(C)C(=O)N(C)CC(=O)Nc2ccc(C)cc2)cc1F (stereo not given)	.	0%	-4%	0%	-1%
Cc1cc(C(=O)Nc2ccc3c(c2)OCCO3)co1	.	4.5µM*	?	3.2µM*	3.4µM*
O=C(Nc1cccc(Oc2ccc(C(=O)O)c(C(=O)O)c2)c1)c1ccc(-c2ccccc2)cc1	.	-4%	-2%	1%	1.7µM*
Cc1ccc(-c2csc3nc(SCC(=O)Nc4ccc(Cl)c(C(=O)O)c4)[nH]c(=O)c23)cc1	.	-3%	1%	-1%	?
Cc1oc2ccc(O)c(CN3CCN(C)CC3)c2c1C(=O)Nc1cccc(C(F)(F)F)c1	-16%	.	.	.	-5%
Cc1cc2nc(-c3ccc(SCC(=O)Nc4ccc5c(c4)OCCO5)nc3)[nH]c2cc1C	?	4µM*	?	2.8µM*	0.34µM*
Cc1cccc(/C(N)=N/OC(=O)N2CCOCC2)c1	-85%	26%	8%	29%	17µM*
CC(C)(C)OC(=O)CNC(=O)c1nc[nH]c1C(=O)N1CCNCC1	.	-9%	1%	-1%	-2%
O=C(N/N=C/c1ccc([N+](=O)[O-])o1)c1ccc2c(c1)OCO2	.	13%	-4%	-11%	?
O=C(Nc1ccc2[nH]ncc2c1)c1ccc(F)cc1	.	2.2µM*	?	2.8µM*	8.5µM*
COc1ccc(C2NC(=O)c3ccccc3O2)cc1 (stereo not given)	.	0%	0%	0%	-15%
Nc1nc2c(c(=O)[nH]1)N[C@H](CCNc1ccc(C(=O)O)cc1)CN2	-4%[9.22 µM]	.	.	.	.
O=C(Nc1nc2ccc(Cl)cc2s1)c1cccc(N2C(=O)CCC2=O)c1	.	?	?	15%	1.3µM*
Cc1cccc2c1ncc1c(=O)n(-c3ccccc3)[nH]c12	.	2.2µM*	?	3.2µM*	4.3µM*
CC1CCC(=O)N(CCSc2ccccc2)CC1 (stereo not given)	.	0.89µM*	?	1.1µM*	5.4µM*
COc1ccc(CNC(=O)CN2C(=O)CCSc3ccc(S(=O)(=O)N4CCCC4)cc32)cc1	.	-3%	-2%	0%	-2%
O=C(/C=C/c1cn(-c2ccccc2)nc1-c1cccs1)NCCN1CCOCC1	.	-1%	-9%	0%	19µM*
CC1(C)Cc2c(sc(/N=C/N3CCCCCC3)c2C#N)C(C)(C)N1	14%	-4%	0%	2%	-4%
Cc1ccc2c(CN(C)Cc3ccccc3)cc(=O)oc2c1C	.	?	10%	?	15µM*
CCOc1ccc(-n2nc(CO)c(C(=O)NCCCc3ccccc3)n2)cc1	-1%	.	.	.	5.4µM*
CN(C(=O)c1ccccn1)c1nnc(-c2cnccn2)s1	.	?	?	?	11µM*
CSc1nc(-c2ccc(N(C)C)cc2)c(C#N)c(=O)n1C	.	?	?	?	12µM*
Cc1cc(C)n(-c2ccc(Cl)c(C(=O)O)c2)n1	.	-7%	10%	-2%	19µM*

Source: PubChem (National Center for Advancing Translational Sciences (NCATS))
